Experimental data: PubChem BioAssay (NCATS)
Several values for one entry are separate records, joined by “and”; a condition that tells them apart may be missing. Equal entries are not always repeated. Inconclusive results are not listed. Activity calls are given as the source filed them. Unless noted, calls follow the shape of the dose curve; as a rule, active = well fitted curve in the direction sought with a large enough effect; inconclusive = small, poorly fitted or top-dose-only effect, or another doubt; inactive = no such curve, though single readings can be large; an effect the other way counts as inactive or inconclusive.

What was measured:
[1] = qHTS for compounds that reverse cellular toxicity of Amyloid beta (A-beta) peptide in yeast: LOPAC Validation Assay (AID 720559);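 also: plate controls were DMSO for no effect and equimolar ferric chloride plus clioquinol rescue for full effect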
How it was run: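 Medium dispensed, compounds pinned, A-beta yeast suspension added; plates held at 30 C for 48 hr; absorbance measured at 600 nm to gauge growth; values scaled between DMSO and FeCl3/clioquinol (equimolar) controls.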

[2] = qHTS for Activators of Parkin Expression: LOPAC Validation Assay (NLuc Reporter) (AID 720572;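 also: 0% = DMSO and 100% = positive control compound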)
How it was run: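 Parkin promoter-driven FLuc/NLuc neuronal reporter cells; 24 h plating, 7-pt dose response, 24 h at 37 C/5% CO2; FLuc then NanoLuc reagent, 10 min each, luminescence; DMSO/positive control normalized.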

[3] = molecular target: T1, Hexokinase-4 (Homo sapiens) + Glucokinase regulatory protein (Homo sapiens) (UniProt P35557+Q14397); assay: qHTS assay for inhibitors of recombinant human GCK-GKRP interaction: Diaphorase-coupled assay (AID 743205)
How it was run: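 25 mM Hepes pH 7.6, 5 mM glucose, 0.4 mM ATP, 4 U/ml G6PDH; 10 nM each GST-GCK/FLAG-GKRP. Kinetic fluorescence read, 1/min × 30 min. Normalized: DMSO ± enzyme = max/min.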

[4] = molecular target: T1, Hexokinase-4 (Homo sapiens) + Glucokinase regulatory protein (Homo sapiens); assay: qHTS assay for inhibitors of recombinant human GCK-GKRP interaction: ADP-Glo assay (AID 743206);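 also: plate controls were DMSO plus enzyme for no effect and no enzyme for full effect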
How it was run: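 GST-GCK and FLAG-GKRP (15 nM each in the dispensed mix, with 2 uM S6P) react with 0.4 mM ATP and 5 mM glucose (final) in Hepes pH 7.6 for 60 min at room temperature. ADP is measured by ADP-Glo luminescence.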

[5] = molecular target: T1, Hexokinase-4 (Homo sapiens) + Glucokinase regulatory protein (Homo sapiens); assay: qHTS assay for inhibitors of recombinant human GCK-GKRP interaction: HTRF assay (AID 743207);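 also: 0% = DMSO with GCK present and -100% = DMSO wells lacking GCK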
How it was run: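 5 nM GST-GCK + 5 nM FLAG-GKRP + 2 uM S6P, pH 7.1 buffer (25 mM Hepes, 2 mM MgCl2, 25 mM KCl, 1 mM DTT, Tween/BSA); pin-transferred cpd; anti-FLAG XL665/anti-GST K; 60 min RT; HTRF.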

[6] = qHTS Assay for Identifying Gametocytocidal Compounds (AID 743244); also: potency is read from the fitted curve at half-maximal effect;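 as to max response: % is scaled to controls: 0 for no effect and ±100 for the full control effect; actives lower the fluorescent signal which means gametocytes are killed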; settings: P. falciparum 3D7 stage III-V gametocytes, alamarBlue, 72 h; max response: stronger effect = lower value
How it was run: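 In this qHTS viability screen, late-stage 3D7 gametocytes are incubated with compound for 72 h, then with alamarBlue for 24 h; reduced resorufin fluorescence marks killing.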

[7] = qHTS profiling of the MIPE4 collection as inhibitors of Plasmodium falciparum (3D7) proliferation (AID 743344; call rule not given here;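 also: scaled between DMSO vehicle wells and 0.29 µM artemisinin as full inhibition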); settings: P. falciparum 3D7 in erythrocytes, SYBR Green DNA fluorescence, 72 h; at 28.5 µM (top of the series) unless noted
How it was run: (§1)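 Erythrocytes infected with P. falciparum (0.3% parasitemia, 2.5% hematocrit) incubated with compounds 72 h at 37 C, 5% CO2. Lysis with saponin/Triton buffer containing SYBR Green I, overnight at room temperature in the dark; DNA fluorescence (485/535 nm) normalised to 0.29 uM artemisinin and DMSO.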

[8] = qHTS profiling of the MIPE4 collection as inhibitors of Plasmodium falciparum (DD2) proliferation (AID 743345; call rule not given here); settings: P. falciparum Dd2 in erythrocytes, SYBR Green DNA, 72 h; at 28.5 µM (top of the series) unless noted
How it was run: as §1

[9] = qHTS profiling of the MIPE4 collection as inhibitors of Plasmodium falciparum (DD2) proliferation (Rep 2) (AID 743346; call rule not given here); settings: P. falciparum Dd2 in erythrocytes, SYBR Green DNA, 72 h; at 28.5 µM (top of the series) unless noted
How it was run: as §1

[10] = qHTS profiling of the MIPE4 collection as inhibitors of Plasmodium falciparum (HB3) proliferation (AID 743347; call rule not given here;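 also: plate controls were DMSO vehicle wells for no effect and artemisinin wells for full effect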); settings: P. falciparum HB3 in erythrocytes, SYBR Green DNA, 72 h; at 28.5 µM (top of the series) unless noted
How it was run: as §1

[11] = High-throughput drug toxicity screening in the BPDCN cell line Gen2.2 (AID 1224824; call rule not given here;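 also: cells exposed to compounds for 48 h before reading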); settings: Gen2.2 BPDCN cells; at 45.8 µM (top of the series) unless noted
How it was run: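 Seed 500 exponentially growing Gen2.2 cells/well; add compounds by pin tool; incubate 48 h, 37 °C, 5% CO2; add CellTiter-Glo, 15 min RT; read luminescence. % activity vs DMSO (100%) and bortezomib (0%).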

[12] = qHTS profiling for inhibitors of Plasmodium falciparum (DD2) proliferation (AID 743323; call rule not given here); settings: lower = more inhibition; at 28.7 µM (top of the series) unless noted
How it was run: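 Parasite DNA quantified by SYBR Green fluorescence (ex 485, em 535 nm) after saponin/Triton lysis and overnight dark incubation. Cultures: 0.3% parasitemia, 2.5% hematocrit, 72 h, 37 C; data scaled between DMSO and 0.29 uM artemisinin.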

T1 sequence (P35557 whole entry, looked up): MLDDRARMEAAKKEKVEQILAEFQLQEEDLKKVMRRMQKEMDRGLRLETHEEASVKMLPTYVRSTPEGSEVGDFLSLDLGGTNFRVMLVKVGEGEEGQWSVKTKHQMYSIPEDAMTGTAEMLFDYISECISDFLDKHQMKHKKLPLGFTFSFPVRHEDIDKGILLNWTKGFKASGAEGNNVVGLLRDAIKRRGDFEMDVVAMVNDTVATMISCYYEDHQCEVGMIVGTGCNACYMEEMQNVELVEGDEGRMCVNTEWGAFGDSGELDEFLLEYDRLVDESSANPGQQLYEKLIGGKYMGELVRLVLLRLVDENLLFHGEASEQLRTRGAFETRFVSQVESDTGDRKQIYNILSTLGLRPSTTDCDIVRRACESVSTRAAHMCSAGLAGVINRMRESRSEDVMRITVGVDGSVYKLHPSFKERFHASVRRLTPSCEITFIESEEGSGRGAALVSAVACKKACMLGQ
T1 sequence (Q14397 whole entry, looked up): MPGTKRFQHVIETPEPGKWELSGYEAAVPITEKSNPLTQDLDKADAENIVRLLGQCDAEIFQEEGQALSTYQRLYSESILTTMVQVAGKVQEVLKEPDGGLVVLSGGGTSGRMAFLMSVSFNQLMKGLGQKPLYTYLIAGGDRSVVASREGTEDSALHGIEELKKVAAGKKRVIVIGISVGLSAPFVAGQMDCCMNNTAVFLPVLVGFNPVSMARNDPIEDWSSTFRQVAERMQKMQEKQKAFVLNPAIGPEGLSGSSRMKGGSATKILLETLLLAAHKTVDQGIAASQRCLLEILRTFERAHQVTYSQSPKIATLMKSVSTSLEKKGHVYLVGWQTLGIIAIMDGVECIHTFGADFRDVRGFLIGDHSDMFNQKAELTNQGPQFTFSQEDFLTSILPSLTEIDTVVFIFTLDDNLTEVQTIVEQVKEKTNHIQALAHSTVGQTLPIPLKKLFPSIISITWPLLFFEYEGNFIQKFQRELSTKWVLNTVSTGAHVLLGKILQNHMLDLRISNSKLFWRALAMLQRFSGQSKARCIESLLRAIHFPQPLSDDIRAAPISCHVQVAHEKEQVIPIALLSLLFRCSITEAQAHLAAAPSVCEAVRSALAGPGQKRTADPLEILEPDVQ

COc1cc2c(cc1OC)C1CC(=O)C(CC(C)C)CN1CC2 (configuration not stated)
outcome [1]: inactive | outcome [2]: inactive | outcome [3]: inactive | outcome [4]: inactive | outcome [5]: inactive | max response [6]: 30.1% (inactive) | parasite growth, % of DMSO control [7]: 82.2% | parasite growth remaining, % of DMSO control (lower = more inhibition) [8]: 7.77% | parasite growth, % of control (lower = inhibition) [9]: 77.8% | growth, % of control [10]: 67.9% | cell viability, % of control (lower = more cytotoxic) [11]: 141%

CCOC(=O)C1=C[C@@H](OC(CC)CC)[C@H](NC(C)=O)[C@@H](N)C1
max response [6]: -3.59% (inactive) | cell viability, % of control (lower = more cytotoxic) [11]: 152%

Oc1ccc2ccccc2c1SSc1c(O)ccc2ccccc12
outcome [1]: inactive | outcome [2]: inactive | outcome [3]: inactive | outcome [4]: inactive | outcome [5]: inactive | Potency [6]: 3.55 µM (active) | parasite growth, % of DMSO control [7]: 6.56% | parasite growth remaining, % of DMSO control (lower = more inhibition) [8]: 53.4% | parasite growth, % of control (lower = inhibition) [9]: 30.4% | growth, % of control [10]: 9.78% | cell viability, % of control (lower = more cytotoxic) [11]: 2.05%

O=C(O)c1cccnc1Nc1cccc(C(F)(F)F)c1
outcome [1]: inactive | outcome [2]: inactive | outcome [3]: inactive | outcome [4]: inactive | outcome [5]: inactive | max response [6]: -9.57% (inactive) and 27.4% (inactive) | parasite growth, % of DMSO control [7]: 83.9% | parasite growth remaining, % of DMSO control (lower = more inhibition) [8]: 87.2% | parasite growth, % of control (lower = inhibition) [9]: 77.4% | growth, % of control [10]: 74% | cell viability, % of control (lower = more cytotoxic) [11]: 122%

COc1ccccc1N1CCN(CCN(C(=O)C2CCCCC2)c2ccccn2)CC1
outcome [1]: inactive | outcome [2]: inactive | outcome [3]: inactive | outcome [4]: inactive | outcome [5]: inactive | max response [6]: 6.13% (inactive) | parasite growth, % of DMSO control [7]: 57.8% | parasite growth remaining, % of DMSO control (lower = more inhibition) [8]: 78.2% | parasite growth, % of control (lower = inhibition) [9]: 40.7% | growth, % of control [10]: 83.7% | cell viability, % of control (lower = more cytotoxic) [11]: 39.9%

O=c1cc(N2CCOCC2)oc2c(-c3ccccc3)cccc12
outcome [1]: inactive | outcome [3]: inactive | outcome [4]: inactive | outcome [5]: inactive | max response [6]: 3.56% (inactive) | activity, percent of control [12]: 96.7% | parasite growth, % of DMSO control [7]: 51.9% | parasite growth remaining, % of DMSO control (lower = more inhibition) [8]: 96% | parasite growth, % of control (lower = inhibition) [9]: 78.4% | growth, % of control [10]: 36.7% | cell viability, % of control (lower = more cytotoxic) [11]: 13.3%

CN1C(C(=O)Nc2ccccn2)=C(O)c2sccc2S1(=O)=O
max response [6]: 15.1% (inactive) | cell viability, % of control (lower = more cytotoxic) [11]: 40.6%

COCCCOc1ccnc(CS(=O)c2nc3ccccc3[nH]2)c1C (configuration not stated)
max response [6]: 2.05% (inactive) | cell viability, % of control (lower = more cytotoxic) [11]: 139%

C[C@H](Cc1ccc(O)c(O)c1)[C@@H](C)Cc1ccc(O)c(O)c1
outcome [1]: inactive | outcome [3]: inactive | outcome [4]: inactive | outcome [5]: inactive | max response [6]: 4.03% (inactive) | parasite growth, % of DMSO control [7]: 15.1% | parasite growth remaining, % of DMSO control (lower = more inhibition) [8]: 17.2% | parasite growth, % of control (lower = inhibition) [9]: 16.4% | growth, % of control [10]: 20.7% | cell viability, % of control (lower = more cytotoxic) [11]: 7.79%

COc1cc2nc(N3CCN(C(=O)C4CCCO4)CC3)nc(N)c2cc1OC (configuration not stated)
outcome [1]: inactive | outcome [2]: inactive | outcome [3]: inactive | outcome [4]: inactive | outcome [5]: inactive | max response [6]: -8.17% (inactive) and 12.4% (inactive) | parasite growth, % of DMSO control [7]: 30.8% | parasite growth remaining, % of DMSO control (lower = more inhibition) [8]: 76.4% | parasite growth, % of control (lower = inhibition) [9]: 46.2% | growth, % of control [10]: 11.3% | cell viability, % of control (lower = more cytotoxic) [11]: 151%
